# Screening data (PubChem BioAssay)
# ATXN viability = Viability Counterscreen for Primary qHTS for Inhibitors of ATXN expression; S2 cells (HEK-293 line with an ATXN2-luciferase reporter) viability, CellTiter-Fluor protease fluorescence, 24 h; Potency, µM (highest dose often 56.7 µM), actives largely listed as cytotoxic; actives 0.49% (n = 400,000); further: potency means the concentration at half of the fitted maximal effect; nearly all actives have a fitted effect of over 40% in size
# ATXN2 expr inh = Primary qHTS for Inhibitors of ATXN expression | actives 0.72% (n = 360,000) | AID 1745845, 2022 | Potency, µM (top dose mostly 57 µM), without a hit: top-dose activity change, negative = inhibition, usual class: inhibitors | HEK-293 ATXN2-luciferase reporter, luminescence, 24 h; further: potency means the concentration at half of the fitted maximal effect; on the % scale 0 is the no-effect control and ±100 the full control effect; nearly all actives have a fitted effect of over 55% in size
#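 ATXN2-luciferase reporter cells (luciferase flanked by upstream and downstream ATXN2 gene portions) were treated 24 h at 37 °C with compounds at up to 57 uM. SteadyGlo luminescence gave expression; GF-AFC fluorescence gave viability.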
# TGFb SMAD3 inh = qHTS for Inhibitors of TGF-b. HepG2 CAGA-GFP TGF-b/SMAD3 reporter, GFP fluorescence, 18 h; TGF-beta stimulated, 500 pg/mL final. actives 1.2% (n = 410,000). Potency, µM (top dose mostly 46.1 µM), for the others: at the top dose activity, negative = inhibition, most hits filed as inhibitors. AID 588855, 2011; further: potency means the concentration at half of the fitted maximal effect; on the % scale 0 is the no-effect control and ±100 the full control effect; nearly all actives have a fitted effect of over 65% in size
#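 TGF-beta reporter screen: HEPG2 CAGA-GFP, 1% FBS, 500 pg/mL TGF-beta final, 18 h; per-cell GFP summed per well; curves fitted and categorized by class.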
# HepG2 viability = qHTS for Inhibitors of TGF-b: Cytotox Counterscreen. HepG2 CAGA-GFP viability, ATP luminescence, 18 h. Potency, µM (top dose mostly 46.1 µM), without a hit: top-dose activity change, negative = cytotoxicity, usual class: cytotoxic. actives 0.76% (n = 410,000). AID 588856, 2011; further: potency means the concentration at half of the fitted maximal effect
#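 HepG2 CAGA-GFP cells (1000/well, DMEM with 1% FBS) received compound, then TGF-beta at 500 pg/mL final, and were incubated 18 hours at 37 degrees C. Viability was read by CellTiter-Glo luminescence. Media-only wells were set as complete cell-killing and DMSO as no toxicity.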
# IL1B secr inh = qHTS for Inhibitors of Inflammasome Signaling: IL-1-beta AlphaLISA Primary Screen. THP-1 LPS/ATP IL-1B secretion, AlphaLISA, 16 h; active compounds read low. activity change, % at 57.5 µM. actives 4.7% (n = 360,000); in the data active means activity change below about -50%; inconclusive means mostly about -30% to -49%; further: on the % scale 0 is the no-effect control and ±100 the full control effect
#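 Secreted IL-1B measured by AlphaLISA bead assay after 16 h compound exposure of THP-1 cells; compounds (final up to 57.5 uM) added 1 h before LPS (250 ng/mL) and ATP (1.25 mM) stimulation; lower signal means less secretion.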
# * = called active by the depositor; i = inactive; u = inconclusive; x = not tested or not shown; [ ] = another dose, or the depositor's remark. Shown are actives, neighbours in structure and some others; about 5.7% of the full set was active somewhere. Unless noted, the call rests on the fitted dose curve; in most records, active means well fitted curve in the direction sought with a large enough effect; inconclusive means small, poorly fitted or top-dose-only effect, or another doubt; inactive means no such curve, though single readings can be large; an effect the other way counts as inactive or inconclusive.
SMILES,ATXN viability,ATXN2 expr inh,TGFb SMAD3 inh,HepG2 viability,IL1B secr inh
COc1ccc(CNC(=O)c2ccc(CSc3nc4ccncc4n3Cc3ccccc3F)cc2)cc1,i,12%,u,-9%,x
Cc1cc2nc(-c3cccc(NC(=O)COc4ccc(C(C)C)cc4)c3)oc2cc1C,i,110%,11%,11%,x
CN(C)CCCNc1nc2cc(-c3ccc(F)cc3)sc2c(=O)n1C,u,20µM*,u,-85%,-15
Cc1ccccc1CS(=O)(=O)Cc1ccc(C(=O)NCCc2ccc(Cl)cc2)o1,x,x,14µM*,-19%,x
O=C(Nn1c(C2CCCCC2)nc2ccccc2c1=O)c1cc(Cl)ccc1[N+](=O)[O-],i,-14%[11.3 µM],0%,2%,0
Cc1cccc(NC2=C/C(=N/S(=O)(=O)c3cccs3)c3ccccc3C2=O)c1,u,u,u,1%,-83*
CCOc1ccc(C(=O)NCCc2csc(-c3ccc(C(F)(F)F)cc3)n2)cc1OCC,x,x,0%,-1%,x
COC(=O)c1c(-n2c(C)cc(C=O)c2C)sc2c1CCCC2,u,u,-4%,1%,-63*
COc1ccccc1CNC(=O)COC(=O)/C=C/c1ccc2c(c1)OCO2,i,24%,3%,1%,-1
Cc1cccc2sc(NC(=O)c3cc(S(=O)(=O)N(C)C)ccc3N3CCCC3)nc12,i,-35%,u,-28%,-124*
COc1ccc(-c2ccnc(-n3ncc(C(=O)NC(C)(C)CO)c3C3CC3)n2)cc1F,i,x,x,x,x
CC(=O)c1ccc(NC(=O)/C=C/c2ccc(C)o2)cc1,i,0%,-7%,-29%,x
Cc1nonc1NC(=O)CSc1nc(C23CC4CC(CC(C4)C2)C3)nc2ccccc12,i,x,u,-74%,-90*
Cc1cccc(NS(=O)(=O)c2cccc(C(=O)NCC(c3ccco3)N3CCCCC3)c2)c1 (centres undefined),i,0%,-6%,19%,-59*
Fc1ccc(-c2nnc(NC3=NCCCCC3)o2)cc1,i,4µM*,5%,13µM*,11
COc1ccc(-n2cnc3cc(N)ccc32)cc1,i,57%,22%,5%,-6
Cc1cccc(N2CCN(C(=O)C3CCN(S(=O)(=O)Cc4ccccc4)CC3)CC2)c1C,i,10%,u,18µM*,x
CC(C)(C)CC(=O)NCC(c1ccc2c(c1)OCO2)N1CCN(c2ccccc2)CC1 (centres undefined),i,-14%,-24%,-25%,x
CC(NCc1ccc(N(C)C)cc1)C1CC2CCC1C2 (centres undefined),i,-8%,3%,-35%,-61*
Cc1c(/C=C/C(=O)c2ccc(O)cc2)cnn1C,i,138%,-3%,8%,9
CCCCc1c(C)c(C#N)c2[nH]c3ccccc3n2c1=O,i,u,3.2µM*,-52%,54
CCc1nc2ccc(C(=O)Nc3ccc(C(=O)N(C)C)cc3)cn2c1N(C)CCCc1ccccc1,28µM*,u,-6%,-20%,-10
Cc1nc([N+](=O)[O-])cn1CC(O)c1ccc2c(c1)OCCO2 (centres undefined),x,x,0%,-21%,x
CCC[C@@H](CN1CCC[C@H]1CN1C(N)=NC[C@@H]1Cc1ccccc1)N1C[C@@H](Cc2ccccc2)N(CCCC2CCCC2)C1=N,i,-8%,-24%,3%,-83*
Cc1ccc(CSCc2ccc(C(=O)NCCc3ccc(Cl)cc3)o2)cc1,x,x,u,-24%,x
SMILES,ATXN viability,ATXN2 expr inh,TGFb SMAD3 inh,HepG2 viability,IL1B secr inh
CCn1c2ccccc2c2cc(/C=N/n3cn[nH]c3=S)ccc21,i,u,u,-50%,-12
CCCCc1ccc(NC(=S)NCCc2ccc(F)cc2)cc1,i,-9%,16µM*,-105%,-110*
Cc1cc(C)c(C#N)c(SCC(O)COc2ccc(Br)cc2)n1 (centres undefined),i,-17%,-17%,11%,-56*
O=C(NCC1Cc2cccc(-c3ncccn3)c2O1)C1CCCO1 (centres undefined),i,x,x,x,x
CC1=C(C(=O)Nc2ccc(C)cc2C)C(c2ccc([N+](=O)[O-])cc2)n2ncc(C(=O)Nc3ccc(F)cc3)c2N1 (centres undefined),x,x,-1%,2%,x
COC1(OC)C(/C=C/c2ccc(Cl)cc2)C(C#N)(C#N)C1(OC)OC (centres undefined),x,u,u,-44%,-102*
CCOC(=O)c1sc(Nc2ccc(OCC)cc2)nc1C,i,22%,-2%,5%,u
O=C(Nc1cccnc1Oc1ccc(Cl)cc1)c1cccc2ccccc12,i,u,-7%,11%,-57*
COc1ccc(OC)c(N/C(=N/c2nc(C)cc(C)n2)NC(C)=O)c1,i,1%,0%,4%,-12
COc1cc2c(cc1OC)C(c1ccccc1C(F)(F)F)CC(=O)N2 (centres undefined),i,7%,3%,-14%,-53*
Cc1cccc2nc(CSC(=N)N)c(Br)n12,u,-29%,u,-30%,-68*
Cc1cc(S(=O)(=O)C(CNC(=O)c2ccc(OC(C)C)cc2)c2cccs2)ccc1F (centres undefined),x,x,-8%,-15%,x
COc1cccc(-c2nc(-c3ccccc3)no2)c1,i,83%,-14%,-20%,8
O=C(Nc1nnc(-c2ccccc2)o1)C1CCCN1S(=O)(=O)c1cccs1 (centres undefined),u,12%,0%,-2%,-59*
Cc1nn(-c2ccccc2)c(C)c1/C=N/n1c(-c2ccccc2Br)n[nH]c1=S,i,32%,u,22%,18
COc1ccc(C(=O)C2CCCN(Cc3cccn3-c3nccs3)C2)cc1F (centres undefined),i,u,u,-29%,-84*
CCn1c2ccccc2c2cc(NC(=O)COC(=O)c3cccc(S(=O)(=O)NC)c3)ccc21,i,16µM*,-7%,-10%,-9
Cn1c(=O)c2c(nc(CN3CCc4ccccc4C3)n2Cc2ccccc2F)n(C)c1=O,i,-9%,8%,-19%,-63*
COc1cccc(N2CCN(C(=O)c3cc4c(=O)n(Cc5cccs5)ccc4nc3C)CC2)c1,i,-30%,-20%,-4%,x
CCc1ccc(-c2[nH]nc3nc(-c4ccc(OC)cc4)cc(C(=O)NCCc4ccc(OC)c(OC)c4)c23)cc1,i,u,10µM*,-62%,x
CC1(C)CC(N2CCCC2)=CC(=[N+]2CCCCCC2)C1,i,u,-30%,-8%,-24
COC(=O)/C=C1/SC(=Nc2ccc(Cl)c(Cl)c2)NC1=O,i,-10%,0%,-35%,-8
Cc1ccc(C)c(N/C(N)=N/c2nc(C)cc(C)n2)c1,i,-20%,-10%,-2%,-111*
COc1ccc(NC(=O)Cn2cc(C(=O)c3ccc(C)c(C)c3)c(=O)c3cc(OC)ccc32)cc1,i,2%,6%,-1%,x
Cc1nccc(-c2ccc3c(c2)OCO3)n1,i,-2%,26%,1%,u
CC1=C/C(=C(\c2cc(C)c(O)c(Br)c2)c2ccccc2S(=O)(=O)O)C=C(Br)C1=O,11µM*,u,-15%,-39%,-81*
